Bioassay records deposited in PubChem BioAssay by The Scripps Research Institute Molecular Screening Center.
MITF primary = blocks human microphthalmia-associated transcription factor; O75030; AID 1259374; 650,000 compounds, 0.91% hits; inhibition, % at 2.6 µM; AlphaScreen MITF homodimerization, bead proximity signal; in the data active means inhibition above about 50%;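 further: 0% = vehicle wells with protein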
GPR151 ag = activates the human receptor GPR151 | 650,000 compounds, 1% hits | Q8TDV0 | activation, % at 11.2 µM | PathHunter beta-arrestin GPR151 cells, luminescence; in the data active means activation above about 4.9%;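 further: 0% = median of compound wells and 100% = cells with positive control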
Target sequence (Q8TDV0 whole entry, looked up): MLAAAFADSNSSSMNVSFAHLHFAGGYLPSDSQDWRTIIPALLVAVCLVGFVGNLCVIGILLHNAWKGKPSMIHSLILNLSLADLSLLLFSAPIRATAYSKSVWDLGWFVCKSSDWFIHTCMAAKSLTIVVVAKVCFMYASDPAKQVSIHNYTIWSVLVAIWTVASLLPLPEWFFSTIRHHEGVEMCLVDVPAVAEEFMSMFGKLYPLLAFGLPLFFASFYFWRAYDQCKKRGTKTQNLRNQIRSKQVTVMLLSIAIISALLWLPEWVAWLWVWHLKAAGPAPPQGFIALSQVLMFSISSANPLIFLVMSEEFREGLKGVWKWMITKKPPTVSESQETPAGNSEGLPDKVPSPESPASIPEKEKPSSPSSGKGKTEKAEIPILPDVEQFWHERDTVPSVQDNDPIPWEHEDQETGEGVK
TEAD-YAP block = TEAD-YAP interaction inhibition | HEK-TIYL cells, TEAD-Gal4/YAP UAS-luciferase luminescence | inhibition, % at 9.12 µM | 640,000 compounds, 1.4% hits | AID 1259422; in the data active means inhibition above about 32%;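 further: 0% = median of test compound wells and 100% = reference inhibitor wells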
FBW7 act = human FBW7 E3 ligase activation, primary screen; Q969H0; AlphaScreen FBW7–phospho-cyclin E peptide binding, activator screen; normalized activity (activation), % at 26.1 µM; 650,000 compounds, 0.13% hits; AID 1259310; in the data active means normalized activity above about 1.9%;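 further: purified mutant Fbw7 with reduced substrate affinity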
GPR151 conf act = confirmation of human GPR151 activators | GPR151 PathHunter beta-arrestin cells, luminescence, 90 min; % of EA-reagent control over plate median | shares compounds with GPR151 ag | activation, % at 11.2 µM | 6,700 tested, under 10 active;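 active means mean percent activation across replicates above the confirmation screen cutoff of 4.91%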
GPR119 counter = GPR119 activation, counter-screen for GPR151 activators; GPR119 PathHunter beta-arrestin cells, luminescence, 90 min; 0 = compound-well median, 100 = enzyme-acceptor control; AID 1508611; shares compounds with GPR151 ag; 6,700 compounds, 0.3% hits; activation, % at 11.2 µM;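 active means mean percent activation in the counterscreen above 29.09%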;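 further: counterscreen on off-target GPR119 to flag nonselective hits from the GPR151 activator screen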
* marks the source's active call; other numbers are inactive results. Sampled rows, rich in hits. Any-hit rate of the full collection: about 3.5%.

Cc1cccc(OCC(=O)Nc2nnc(S(=O)(=O)N3CCc4ccccc43)s2)c1 was read as MITF primary -4, GPR151 ag 6.1*, TEAD-YAP block -2, FBW7 act 0, GPR151 conf act 0 and GPR119 counter -6.
Screening CCOC(=O)C1=C(C)N=c2s/c(=C/c3cc(C)n(-c4ccc([N+](=O)[O-])cc4)c3C)c(=O)n2C1c1ccc(Cl)cc1 (configuration not stated) returned MITF primary -12, GPR151 ag -1, TEAD-YAP block -3 and FBW7 act 0.
CCSc1nc(-c2ccco2)nc2c1c(=O)n(C)c(=O)n2C was read as MITF primary 16, GPR151 ag 6.3*, TEAD-YAP block 9, FBW7 act 0, GPR151 conf act 1 and GPR119 counter 6.
Screening COc1cccc2c1CC(C(=O)Nc1ccc(-c3cn[nH]c3C)cc1OCCN(C)C)CO2 (configuration not stated) returned MITF primary 10, GPR151 ag 6.8*, TEAD-YAP block 7, FBW7 act 0, GPR151 conf act 0 and GPR119 counter -2.
Screening O=C(NCCCNCCCNC(=O)/C(=N/O)c1ccccc1)/C(=N/O)c1ccccc1 returned MITF primary 10, GPR151 ag 5.4*, TEAD-YAP block -6, FBW7 act 0, GPR151 conf act 0 and GPR119 counter 4.
For CCOC(=O)c1c(NC(=O)CSc2nc3ccccc3[nH]2)sc2c1CCCC2 the results were MITF primary 2, GPR151 ag 6.3*, TEAD-YAP block -24, FBW7 act 0, GPR151 conf act 0 and GPR119 counter 0.
For COc1ccc(OCc2cc3cccc4c3n(c2=O)CCC4)cc1 the results were MITF primary -11, GPR151 ag 0, TEAD-YAP block -10 and FBW7 act 0.
CCC(C(=O)O)n1c(O)c(/C=C2\C=Nc3ccccc32)sc1=S (configuration not stated) was read as MITF primary 13, GPR151 ag 9.1*, TEAD-YAP block 3, FBW7 act 0, GPR151 conf act 1 and GPR119 counter 12.
For CCOCCCNC(=S)N1CCC(NC(=O)c2ccco2)CC1 the results were MITF primary 6, GPR151 ag 5.9*, TEAD-YAP block -3, FBW7 act 0, GPR151 conf act 0 and GPR119 counter -2.
CCOC(=O)C1=C(C)NC2=C(C(=O)C(C(=O)OCC)C(c3ccccc3OC)C2)C1c1cc(OC)ccc1OC (configuration not stated) was read as MITF primary 4, GPR151 ag -2, TEAD-YAP block 10 and FBW7 act 0.
Cc1ccc(NC(=O)c2ccc(Nc3nc(-c4ccccc4)c4cc(C)ccc4n3)cc2)cc1 was read as MITF primary 4, GPR151 ag 1, TEAD-YAP block -3 and FBW7 act 0.
Screening Cc1ccc(S(=O)(=O)NCCCOC(C)C)cc1 returned MITF primary 3, GPR151 ag 5.0*, TEAD-YAP block 11, FBW7 act 0, GPR151 conf act 0 and GPR119 counter -1.
`CC(=O)N1CCCN(S(=O)(=O)c2cccc3cnccc23)CC1` gave MITF primary 3, GPR151 ag 5.4*, TEAD-YAP block -5, FBW7 act -1, GPR151 conf act 0 and GPR119 counter 5.
Screening CCOc1cc(-c2noc(CCC(=O)NC)n2)cc(Br)c1OC returned MITF primary -17, GPR151 ag 6.6*, TEAD-YAP block 6, FBW7 act 0, GPR151 conf act 0 and GPR119 counter 8.
Screening Fc1ccccc1CSc1ccc2nnc(-c3cccnc3)n2n1 returned MITF primary 7, GPR151 ag -1, TEAD-YAP block 7 and FBW7 act 0.
For Cc1nnc(-c2ccccc2)c(=O)n1/N=C/c1ccc2c(c1)OCO2 the results were MITF primary -9, GPR151 ag 8.1*, TEAD-YAP block -6, FBW7 act 0, GPR151 conf act 0 and GPR119 counter 8.
For Cc1ccc2oc(-c3cccc(N)c3)nc2c1 the results were MITF primary 4, GPR151 ag -9, TEAD-YAP block -6 and FBW7 act 0.
Screening O=C1CCCN1CCC(=O)N1CCCC(n2nc(-c3ccco3)ccc2=O)C1 (configuration not stated) returned MITF primary 3, GPR151 ag -1, TEAD-YAP block 8 and FBW7 act 0.
Screening CCCCCn1c(N)c(C#N)c2nc3ccccc3nc21 returned MITF primary 35, GPR151 ag 8.2*, TEAD-YAP block 6, FBW7 act 0, GPR151 conf act 0 and GPR119 counter 2.
`CC(C)c1ccc(NC(=O)CSc2nnc(C(C)NC(=O)c3ccccc3)n2C)cc1` (configuration not stated) gave MITF primary 4, GPR151 ag -2, TEAD-YAP block 2 and FBW7 act 0.
Screening N#C/C(=C\c1ccc(OCC(=O)NCC2CCCO2)cc1)C(=O)NCc1ccccc1 (configuration not stated) returned MITF primary -22, GPR151 ag 1, TEAD-YAP block 7 and FBW7 act 0.
`COC(=O)c1c(NC(=O)c2ccc(S(=O)(=O)N(C)C)cc2)sc2c1CCN(C(C)=O)C2` gave MITF primary 7, GPR151 ag 1, TEAD-YAP block 4 and FBW7 act 0.
CCn1c(SCC(=O)Nc2nc(C)cs2)nc2c(c1=O)SCC2 was read as MITF primary -4, GPR151 ag 6.3*, TEAD-YAP block 11, FBW7 act 0, GPR151 conf act 0 and GPR119 counter 1.
`COC(=O)c1ccc(-n2c(C)cc(C(=O)COC(=O)c3ccccc3C=O)c2C)cc1` gave MITF primary 12, GPR151 ag -1, TEAD-YAP block 7 and FBW7 act 0.
`Cc1nc2c(C(=O)NCc3cccnc3)cnn2c(C)c1Cc1cccc(Cl)c1` gave MITF primary 0, GPR151 ag 1, TEAD-YAP block 0 and FBW7 act 0.
`Cc1ccc(CNS(=O)(=O)c2cc(C(=O)Nc3ccc(C(C)C)cc3)ccc2F)cc1` gave MITF primary 13, GPR151 ag 5.8*, TEAD-YAP block 4, FBW7 act 0, GPR151 conf act 1 and GPR119 counter 7.
For CCOC(=O)C1=C(C)Nc2nnnn2C1c1ccc(OC)c(OC)c1 (configuration not stated) the results were MITF primary -2, GPR151 ag 0, TEAD-YAP block 0 and FBW7 act 0.
Screening CCN(CC)C(=O)C1CCCN(c2nc(NCCN(C(C)C)C(C)C)c3ncn(C(C)C)c3n2)C1 (configuration not stated) returned MITF primary -6, GPR151 ag 2, TEAD-YAP block 11 and FBW7 act 0.
For Cc1cc(C(F)(F)F)nc2sc(C(=O)Nc3ccc(C(N)=O)cc3)c(N)c12 the results were MITF primary -10, GPR151 ag -1, TEAD-YAP block -19 and FBW7 act 0.
CCCN(CCC)C(=O)CSc1nc2nc(C)c(Cc3ccccc3C)c(C)n2n1 was read as MITF primary 9, GPR151 ag 5.0*, TEAD-YAP block 13, FBW7 act 0, GPR151 conf act 0 and GPR119 counter 2.
Screening COc1ccc([N+](=O)[O-])cc1NS(=O)(=O)c1cccs1 returned MITF primary -2, GPR151 ag 5, TEAD-YAP block 10 and FBW7 act 0.
